Here are results for 40 molecules from PubChem BioAssay.

Active and inactive are the calls of the source.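 The calls were made as follows: active = inhibition above the hit cutoff set in the earlier primary screen (cut at about 27% in these data); inactive = the rest.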

In the experiment the target is Protein phosphatase methylesterase 1 (Homo sapiens) (UniProt Q9Y570). The experiment is described as follows: human PME-1 methylesterase inhibition confirmation – biochemical, fluorescence polarization, FP-Rh probe, triplicate (AID 2171).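 Also: 0% = enzyme with DMSO and 100% = wells lacking PME-1.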 The conditions noted are these: recombinant PME-1, FP-Rh probe fluorescence polarization; at 5.9 µM; active compounds read high.
Sequence of Protein phosphatase methylesterase 1 (Homo sapiens) (Q9Y570 whole entry, looked up): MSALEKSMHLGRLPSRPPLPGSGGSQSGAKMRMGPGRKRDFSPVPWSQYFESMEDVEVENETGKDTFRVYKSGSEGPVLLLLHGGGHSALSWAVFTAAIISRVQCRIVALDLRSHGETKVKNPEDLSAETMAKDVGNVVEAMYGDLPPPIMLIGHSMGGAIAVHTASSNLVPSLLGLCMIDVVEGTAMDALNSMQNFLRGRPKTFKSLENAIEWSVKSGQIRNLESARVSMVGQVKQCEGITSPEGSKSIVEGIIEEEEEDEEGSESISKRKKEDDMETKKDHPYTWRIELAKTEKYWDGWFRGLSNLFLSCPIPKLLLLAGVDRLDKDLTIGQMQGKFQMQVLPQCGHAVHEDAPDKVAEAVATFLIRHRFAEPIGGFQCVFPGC
In general, inhibition refers to the drop in the measured response relative to a control, in per cent. Turning to `Cn1c(N/N=C/c2c[nH]c3ccccc23)nc2ccccc21`, the inhibition was 28.6% (active).

Consider `O=C(Nc1cccc(-c2csc(Nc3ccccc3)n2)c1)c1cc([N+](=O)[O-])cc(C(F)(F)F)c1`, for which the inhibition was 23% (inactive).

Turning to `COc1cc(/C=N/NC(=O)C(Cc2c[nH]c3ccccc23)NC(=O)OCc2ccccc2)cc([N+](=O)[O-])c1O` (stereo not given), the inhibition was 15.4% (inactive).

On to `COC(=O)c1ccc(C2Nc3cccc4cccc(c34)N2)cc1`, for which the inhibition was 51.9% (active).

`Cc1[nH]c2ccccc2c1/C=C/c1nc2ccccc2c(=O)n1CCO`: the inhibition was 68.3% (active).

Take `Nc1nonc1N/N=C/c1c(O)ccc2ccccc12`: the inhibition was 23.6% (inactive).

As to `Cc1ccc(Cn2nnc3c(=O)[nH]c(C4CCN(S(=O)(=O)/C=C/c5ccccc5)CC4)nc32)cc1`, the inhibition is 23.8% (inactive).

In the case of `CCOc1cccc(CNc2ccc(O)cc2)c1OCc1ccccc1Cl`, the inhibition is 6.79% (inactive).

With `O=[N+]([O-])c1ccccc1/C=C/C=N/Nc1ccc(S(=O)(=O)Nc2ccc(Cl)cc2)cc1[N+](=O)[O-]`, the inhibition was 14.2% (inactive).

With `COc1ccc(N=Nc2nc(-c3ccccc3)c(-c3ccccc3)[nH]2)cc1`, the inhibition is 10.8% (inactive).

With `Oc1ccc(/C=N/Nc2ccc(C(F)(F)F)cn2)c(O)c1`, the inhibition is 17.8% (inactive).

With `CC(=O)c1c(C)n(-c2ccc(N(C)C)cc2)c2ccc(OCC(N)=O)cc12`, the inhibition is 23.7% (inactive).

Consider `CCc1ccc(-c2cc(C(=O)N/N=C/c3c[nH]c4ccccc34)[nH]n2)cc1`, for which the inhibition is 12% (inactive).

On to `CC(C)(C)c1cc(C(=O)N/N=C/c2ccc(-c3ccccc3[N+](=O)[O-])o2)n[nH]1`, for which the inhibition is 1.81% (inactive).

As to `Nc1[nH]n(-c2ccccc2)c(=O)c1N=Nc1ccc2c(c1)OCCO2`, the inhibition is 34.5% (active).

For the molecule `CCOC(=O)Cc1csc(NC(=O)c2sc3nc4cc(C)ccc4cc3c2N)n1`, the inhibition is 20.8% (inactive).

Regarding `CC1CCCCN1S(=O)(=O)c1ccc(C(=O)Nc2ccccc2-c2nc3ccccc3[nH]2)cc1` (stereo not given), the inhibition was 8.87% (inactive).

Consider `CCOC(=O)C(C)On1c(-c2ccccc2)nc2ccc([N+](=O)[O-])cc21` (stereo not given), for which the inhibition is 34.2% (active).

With `COC(=O)c1cccc(C#CC(NP(=O)(c2ccccc2)c2ccccc2)c2ccccc2)c1` (stereo not given), the inhibition is 35.1% (active).

For the molecule `CCc1nnc(NC(=O)CSc2nc(C)c3c(c2C#N)CCCC3)s1`, the inhibition is 13.9% (inactive).

Take `O=C1CC(N(O)c2ccccc2)C(=O)N1c1cc(Cl)cc(Cl)c1` (stereo not given): the inhibition was 5.35% (inactive).

For the molecule `Cn1c(=O)c2c(nc(CN3CCN(C(c4ccccc4)c4ccccc4)CC3)n2CCCO)n(C)c1=O`, the inhibition is 23.8% (inactive).

With `Cc1onc(NC(=O)NC(=O)c2c(Cl)cccc2Cl)c1Br`, the inhibition was 17.4% (inactive).

For the molecule `Cc1ccc(OCCn2cc(/C=N/NC(=O)c3ccncc3)c3ccccc32)cc1`, the inhibition was 33.5% (active).

Take `Cc1[nH]c2ccccc2c1/C=N/NC(=O)c1cc(-c2ccncc2)nc2ccccc12`: the inhibition was 23% (inactive).

For the molecule `O=C(COC(=O)CCCN1C(=O)c2cccc3cccc(c23)C1=O)Nc1ccc(Cl)cc1`, the inhibition is 22.7% (inactive).

For the molecule `COc1ccc(C2CC(c3ccc(OC)c(OC)c3)=NN2S(C)(=O)=O)cc1` (stereo not given), the inhibition was 22.9% (inactive).

On to `CCc1ccc2nc3sc(C(=O)Nc4nnc(CC)s4)c(N)c3cc2c1`, for which the inhibition was 57.6% (active).

Consider `CCCOc1ccc(C2Nc3cccc4cccc(c34)N2)cc1`, for which the inhibition was 38.3% (active).

Turning to `N#CCSc1nc2c(cc1C#N)CCCCCC2`, the inhibition was 22.3% (inactive).

As for `Cc1cc(C)c2c(N)c(-c3nc4ccccc4[nH]3)sc2n1`, the inhibition was 3.16% (inactive).

In the case of `Cc1cc(C)c2c(N)c(C(=O)NN)sc2n1`, the inhibition was 10.5% (inactive).

As to `Oc1c(Br)cc(Br)c(/C=N/n2c(-c3ccccc3)n[nH]c2=S)c1Br`, the inhibition is 45.5% (active).

For `CCOc1cc(/C=C/c2ccc3cccc([N+](=O)[O-])c3n2)cc(Cl)c1O`, the inhibition was -9.78% (inactive).

For `Nc1ccc(O)c2c1C(=O)c1ccccc1C2=O`, the inhibition was 46.5% (active).

As to `COc1cccc(C(=O)Oc2ccc(/C=N/Nc3ccc(C(=O)O)cc3)cc2OC)c1`, the inhibition is 36.3% (active).

As to `CCOc1cc(-c2cc(-c3ccc(N)cc3)nc(N)c2C#N)ccc1O`, the inhibition was 41.5% (active).

As for `Cc1cc(C)c2[nH]c(O)c(N=NC(=O)c3cc4c(s3)CCCC4)c2c1`, the inhibition was 31.9% (active).

As for `COc1cc2c(cc1OC)CN(C(=O)c1ccc3[nH]c(C)c(C)c3c1)CC2`, the inhibition is 38.8% (active).

With `COc1cc2c(cc1NC(=O)c1cccnc1)oc1ccccc12`, the inhibition is 25.8% (inactive).
